Data taken from PubChem BioAssay (NCI).
Compounds without any hit were thinned out: in the full panel of roughly 83,000, 20% have a hit.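 48-hour exposure, single concentration, 96-well plates; percent growth endpoint where 0 means no net growth. Active: below 10.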 Values without a mark were called inactive. Active and inactive are the calls of the source.

How the values were obtained:
Test in all cases: NCI-60 one-dose screen, 48 h (100 = growth as untreated, 0 = no growth, -100 = all killed)
Settings in all cases: 10 µM unless noted
HCT-15 colon = tested on: HCT-15 colon
HT29 colon = tested on: HT29 colon
SNB-75 CNS = tested on: SNB-75 CNS
SNB-19 CNS = tested on: SNB-19 CNS
U251 CNS = tested on: U251 CNS
PC-3 prostate = tested on: PC-3 prostate
SK-MEL-5 melanoma = tested on: SK-MEL-5 melanoma
UACC-62 melanoma = tested on: UACC-62 melanoma
LOX IMVI melanoma = tested on: LOX IMVI melanoma
SK-MEL-28 melanoma = tested on: SK-MEL-28 melanoma

SMILES | growth (HCT-15 colon) | growth (HT29 colon) | growth (SNB-75 CNS) [%] | growth (SNB-19 CNS) [%] | growth (U251 CNS) | growth (PC-3 prostate) [%] | growth (SK-MEL-5 melanoma) | growth (UACC-62 melanoma) | growth (LOX IMVI melanoma) | growth (SK-MEL-28 melanoma)
O=C1NC(=O)/C(=C/c2c(-c3ccccc3)nc3sc(COc4ccccc4)nn23)S1 | 97.2% | 117% | 108 | 95.6 | 96.7% | 111 | 97.9% | 90% | 57% | 110%
O=C(CCl)NNc1nccc(Nc2ccc(S(=O)(=O)Nc3ccncc3)cc2)n1 | 22.2% | 27.4% | 54.7 | 31.1 | -9.06% (active) | 56 | 7.95% (active) | 31.4% | 17.6% | 53.7%
N#Cc1cccc(C2C3=C(COC3=O)N(CCO)c3cc4c(cc32)OCO4)c1 (stereo not given) | 26.1% | 6.62% (active) | 13 | 32.9 | 21.7% | 29.4 | 29.6% | 43.4% | 35.9% | 55.2%
Cn1cc(-c2nn3cc(-c4cccs4)nc3s2)c2cc(F)ccc21 | 23.5% | 7.69% (active) | 11.9 | 32.1 | 26% | 45.2 | 29.3% | 33.1% | 35.4% | 49.7%
CC1(C)CC[C@]2(C(=O)N[C@H](CO)Cc3ccccc3)CC[C@]3(C)C(=CC[C@@H]4[C@@]5(C)CCCNC(C)(C)[C@@H]5CC[C@]43C)[C@@H]2C1 | 60.5% | 10.6% | 87.1 | 84.8 | 68.9% | 25.7 | 90.7% | 78.5% | 69.6% | 106%
O=C(N=Nc1c(O)[nH]c2ccccc12)Nc1ccc(F)cc1 | 97% | 102% | 91.3 | 97 | 90.7% | 85.9 | 101% | 79.3% | 92.2% | 108%
O=[N+]([O-])c1ccc(-c2cn3nc(-c4c[nH]c5ccccc45)sc3n2)cc1 | 86% | 95.3% | 96.4 | 93.4 | 96.9% | 93.7 | 91.2% | 84.2% | 94.7% | 111%
O=C(CN1CCCCCC1)Nc1nc2ccc(NCc3ccc(Cl)cc3)cc2s1 | 99.2% | 95.7% | 94.2 | 95.8 | 95.8% | 84.3 | 98.4% | 88.5% | 96.7% | 104%
O=C(/C=C/c1ccccc1)c1ccc(Nc2nc(Nc3ccc(F)cc3)nc(Nc3ccc(Cl)cc3)n2)cc1 | 86.7% | 83.5% | 95 | 101 | 78.9% | 74.5 | 79% | 100% | 85.1% | 90.9%
NC1(CO)COC(c2ccccc2)OC1 (stereo not given) | 113% | 96.7% | 120 | 111 | 97.5% | 99 | 96.1% | 111% | 107% | 118%
O=C(c1c[nH]c2ccccc12)c1n[nH]c(=S)n1-c1cccc(Br)c1 | 40.9% | 96.2% | 83.2 | 93.8 | 97.3% | 87.8 | 28% | 51.9% | 93.2% | 105%
CCNC(=O)Oc1ccc(/C(=C(/C)Cc2ccc(OC)cc2)c2ccc(OCCN3CCCCC3)cc2)cc1 | 38.9% | 1.16% (active) | 69 | 76 | 47.5% | 55.6 | 46.2% | 58.4% | 60.9% | 67.6%
COc1ccc(-c2cc(-c3ccccc3)nc(N3CCN(CCNc4ccnc5cc(Cl)ccc45)CC3)n2)cc1 | -82% (active) | -67.6% (active) | 83.6 | 72.7 | 0.46% (active) | 32.4 | -98.6% (active) | 62.2% | -95.1% (active) | -93.1% (active)
CC1(C)OB(O)c2cc(-c3nc4ccc5[nH]ncc5c4c4c3CCCC4)ccc21 | 38.2% | 56.3% | 75 | 90.6 | 61.8% | 41.3 | -67.9% (active) | 37.7% | 42% | 87.4%
C/C(Cc1ccc(Cl)cc1)=C(\c1ccc(OCCCN(C)C)cc1)c1ccc(OC(=O)Cc2ccccc2)cc1 | 103% | 78.8% | 92.8 | 105 | 112% | 96.5 | 102% | 105% | 99.2% | 103%
CCCCCCCCCCCCCOC(=O)c1c(C)[nH]c(/C=C2\N=C(c3ccc[nH]3)C=C2OC)c1C | 4.86% (active) | 8.1% (active) | 21.2 | 48.1 | 23.9% | 27.6 | -89.1% (active) | -19.1% (active) | -56.4% (active) | 30.2%
Cc1ccc2nc(NC(=O)CSc3nc(-c4ccccc4)c(C#N)c4nnnn34)sc2c1 | 113% | 106% | 96.6 | 102 | 104% | 99.7 | 102% | 94.7% | 96.3% | 111%
COc1ccc(N2CCN(C(=O)c3sc4nc(C)c(Br)c(C)c4c3N)CC2)cc1 | 102% | 102% | 76.6 | 98.9 | 87.4% | 81.9 | 93.4% | 89.2% | 93% | 104%
Cc1cc(Nc2ccc(C(=O)N3CCCC3)cc2)nc(NCCCNc2ccnc3cc(Cl)ccc23)n1 | 102% | 68.9% | 91.2 | 84.1 | 53.5% | 93.3 | 92.3% | 86.8% | -67.1% (active) | 92.1%
N=C(N)c1ccc(-c2ccc(-c3ccccc3)s2)cc1 | -28.3% (active) | -5% (active) | 108 | 50.1 | 9.73% (active) | 51.3 | 95.5% | 94.9% | -70.2% (active) | 113%
CN(C)S(=O)(=O)Oc1ccc(-c2sc3cc(OS(=O)(=O)N(C)C)ccc3c2C(=O)c2ccc(OCCN3CCCCC3)cc2)cc1 | 34.2% | 8.75% (active) | 61.5 | 58.2 | 18.6% | 53.6 | 67.5% | 47.3% | 32.7% | 57.2%
Cc1ccc(/C=C/C(=O)c2ccc(-n3cc(CN4CCN(c5cc6c(cc5F)c(=O)c(C(=O)O)cn6C5CC5)CC4)nn3)cc2)cc1 | 97.6% | 98.9% | 70.8 | 86.4 | 73.1% | 89.6 | 86.2% | 77.6% | 56.9% | 100%
Cc1ccc(-c2nc(/C=C3/C(=O)Nc4ccc(F)cc43)c3ccccn23)cc1 | -3.43% (active) | 17.2% | 92.2 | 95 | 64.3% | 68.1 | 86.7% | 74.7% | 63.8% | 103%
C=C(CNCCO)[C@@H]1CC[C@]2(CO)CC[C@]3(C)[C@H](CC[C@@H]4[C@@]5(C)CCC(N)C(C)(C)[C@@H]5CC[C@]43C)[C@@H]12 (stereo not given in full) | 77% | -22.4% (active) | 43.5 | 53.9 | -78.5% (active) | 61.9 | -87.8% (active) | 9.7% (active) | -67.8% (active) | -76.3% (active)
Ic1ccccc1I | 99.8% | 107% | 88.3 | 103 | 99% | 99.7 | 102% | 97.3% | 102% | 108%
CCN1C(=O)N(CC)C2C1NN=c1s/c(=C3\C(=O)N(CC(C)C)c4ccccc43)c(=O)n12 (stereo not given) | 12.5% | 2.25% (active) | 14.9 | 28 | 12.1% | 27.7 | 14.9% | 27.7% | 24.7% | 51%
Nc1nc2c(c3ncccc13)C(c1cccc(Cl)c1)Cc1ncccc1-2 (stereo not given) | 22.2% | 2.28% (active) | 32.5 | 21.1 | 16% | 18.3 | 29.3% | 22.1% | 36.8% | 63.9%
